Measured values taken from PubChem BioAssay (NCATS).
Several values for one entry are separate records, joined by “and”; a condition that tells them apart may be missing. Equal values may be shown once. Inconclusive results are not listed. Some compounds were tested as several samples or in several runs, with calls that do not always agree. Activity calls are given as the source filed them. Unless noted, calls come from the whole dose curve; as a rule, active = well fitted curve in the direction sought with a large enough effect; inconclusive = small, poorly fitted or top-dose-only effect, or another doubt; inactive = no such curve, though single readings can be large; an effect the other way counts as inactive or inconclusive.

How the values were obtained:
Tov-21-G = experiment: Primary qHTS to identify gynecologic anti-cancer compounds using libraries of approved drugs and bioactive compounds (AID 1345084); settings: Gynecologic cancer cell panel viability, ATPlite luminescence, 48 h; series mostly up to 57.5 µM; note: nearly all actives have a fitted effect of over 55% in size; note: potency is the fitted concentration of half-maximal effect
Summary of the method: (§1)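 Five-concentration response, 48 h; readout is ATP-driven luciferase luminescence.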

Tov112D = experiment: as above; settings: Gynecologic cancer cell panel viability, ATPlite luminescence, 48 h; series mostly up to 57.5 µM
Summary of the method: as §1

[1] = Drug repurposing screens with cells derived from glioblastoma tumor samples (AID 1345199); settings: GBM patient neurospheres viability, ATP luminescence, 48 h; note: nearly all actives have a fitted effect of over 40% in size; note: potency is the fitted concentration of half-maximal effect; for activity, negative = cell killing: % is set by controls: 0 for no effect and ±100 for the full control effect
Summary of the method: (§2)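 Primary testing used CD133+ neurospheres from four GBM patients, seven concentrations, 48 h exposure and ATP-based viability; confirmation added three slower-growing patient lines.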

astro = experiment: as above; settings: viability, ATP luminescence, 48 h; series mostly up to 45.9 µM
Summary of the method: as §2

[2] = qHTS assay for small molecule activators of the human pregnane X receptor (PXR) signaling pathway (AID 720659; call rule not given here; note: 0% is about no effect)
[3] = at 45.9 µM (top of the series), tumour line B
[4] = at 45.9 µM (top of the series), tumour line D
[5] = at 46 µM (top of the series), tumour line A
[6] = at 46.1 µM (top of the series), tumour line C

COC(=O)C1=C(C)NC(C)=C(C(=O)OC)C1c1ccccc1[N+](=O)[O-]
inactive: Potency (Tov-21-G) | Potency (Tov112D)

CO/N=C(\C(=O)N[C@@H]1C(=O)N2C(C(=O)O)=C(CSc3nc(=O)c(O)nn3C)CS[C@H]12)c1csc(N)n1
inactive: Potency (Tov-21-G) | Potency (Tov112D) | activity, negative = cell killing [1, 3] -2.24% | activity, negative = cell killing [1, 4] -10.7% | activity, negative = cell killing [1, 5] -24.8% | activity, negative = cell killing [1, 6] -11.4% | Potency (astro)

C[C@]12CC[C@@H]3c4ccc(O)cc4CC[C@H]3[C@@H]1CC[C@@H]2OC(=O)CCC1CCCC1
inactive: Potency (Tov-21-G) | Potency (Tov112D) | activity, negative = cell killing [1, 6] -26.4% and -9.85%
active: Potency ([1]; tumour line A) 7.94 µM and 22.4 µM | Potency ([1]; tumour line B) 35.5 µM | Potency ([1]; tumour line D) 35.5 µM and 20 µM

CCCCN1CCCC[C@H]1C(=O)Nc1c(C)cccc1C
inactive: Potency (Tov-21-G) | Potency (Tov112D) | activity, negative = cell killing [1, 3] -6.49% | activity, negative = cell killing [1, 4] -12.7% | activity, negative = cell killing [1, 5] -27.7% | activity, negative = cell killing [1, 6] 5.13% | Potency (astro)

COc1ccccc1O
inactive: Potency (Tov-21-G) | Potency (Tov112D) | activity, negative = cell killing [1, 3] -3.97% | activity, negative = cell killing [1, 4] 4.42% | activity, negative = cell killing [1, 5] -31.4% | activity, negative = cell killing [1, 6] 30.9% | activity, negative = cell killing ([1]; at 91.6 µM (top of the series), tumour line B) -1.8% | activity, negative = cell killing ([1]; at 91.6 µM (top of the series), tumour line D) -26.1% | activity, negative = cell killing ([1]; at 99.2 µM (top of the series), tumour line C) -15% | Potency (astro) | outcome [2]

COc1ccc2cc1Oc1ccc(cc1)C[C@H]1c3c(cc4c(c3Oc3cc5c(cc3OC)CCN(C)[C@@H]5C2)OCO4)CCN1C
inactive: Potency (Tov-21-G) | Potency (Tov112D)

Cc1ccc2nc(N)[nH]c(=O)c2c1Sc1ccncc1
active: Potency (Tov112D) 3.55 µM | Potency ([1]; tumour line A) 7.08 µM
inactive: Potency (Tov-21-G) | activity, negative = cell killing [1, 4] -18.7% | activity, negative = cell killing [1, 6] -42.8%

N[C@H](C(=O)O)c1ccc(O)cc1
inactive: Potency (Tov-21-G) | Potency (Tov112D) | activity, negative = cell killing [1, 3] -10.5% | activity, negative = cell killing [1, 4] -7.17% | activity, negative = cell killing [1, 5] -28.4% | activity, negative = cell killing [1, 6] -10.2% | Potency (astro)

CN(C)CC[C@@H](c1ccc(Cl)cc1)c1ccccn1
inactive: Potency (Tov-21-G) | Potency (Tov112D) | activity, negative = cell killing [1, 3] -9.08% | activity, negative = cell killing [1, 4] -26.8% | activity, negative = cell killing [1, 6] -11.4% | Potency (astro)
active: Potency ([1]; tumour line A) 14.1 µM

O=Cc1ccccc1C=O
inactive: Potency (Tov-21-G) | Potency (Tov112D)

Oc1ccc(C(O)CNCCCCCCNCC(O)c2ccc(O)c(O)c2)cc1O (configuration not stated)
inactive: Potency (Tov-21-G) | Potency (Tov112D) | activity, negative = cell killing [1, 3] -10.1% | activity, negative = cell killing [1, 4] -27.7%

CNCC(O)c1ccc(O)c(O)c1 (configuration not stated)
inactive: Potency (Tov-21-G) | Potency (Tov112D)

CCCCCCCCCCCCCCCCCCOCC(O)CO (configuration not stated)
inactive: Potency (Tov-21-G) | Potency (Tov112D) | activity, negative = cell killing [1, 3] 0.27% | activity, negative = cell killing [1, 4] 9.38% | activity, negative = cell killing [1, 5] -23.8% | activity, negative = cell killing [1, 6] 24.6% | Potency (astro)

C[C@@H]1CN(c2c(F)c(F)c3c(=O)c(C(=O)O)cn(C4CC4)c3c2F)C[C@H](C)N1
inactive: Potency (Tov-21-G) | Potency (Tov112D) | activity, negative = cell killing [1, 3] -1.06% | activity, negative = cell killing [1, 4] -13.8% | activity, negative = cell killing [1, 5] -28.8% | activity, negative = cell killing [1, 6] 26.5% | Potency (astro)

C=CCn1c(=O)n([C@@H]2O[C@H](CO)[C@@H](O)[C@H]2O)c2nc(N)[nH]c(=O)c21
inactive: Potency (Tov-21-G) | Potency (Tov112D) | activity, negative = cell killing [1, 3] -4.36% | activity, negative = cell killing [1, 4] 2.91% | activity, negative = cell killing [1, 5] -17.2% | activity, negative = cell killing [1, 6] -7.78% | Potency (astro)

CCC(=O)Nc1ccc(O)cc1
inactive: Potency (Tov-21-G) | Potency (Tov112D) | activity, negative = cell killing [1, 3] -16% | activity, negative = cell killing [1, 4] -0.42% | activity, negative = cell killing [1, 5] -15.2% | activity, negative = cell killing [1, 6] -16.9% | Potency (astro)

CC1(C)S[C@@H]2[C@H](NC(=O)Cc3ccccc3)C(=O)N2[C@H]1C(=O)O (tested in a mixture with another compound)
inactive: Potency (Tov-21-G) | Potency (Tov112D) | activity, negative = cell killing [1, 3] -3.74% | activity, negative = cell killing [1, 4] -13.1% | activity, negative = cell killing [1, 5] -22.7% | activity, negative = cell killing [1, 6] -9.44% | Potency (astro)

O=C(O)c1ccccc1O
inactive: Potency (Tov-21-G) | Potency (Tov112D) | activity, negative = cell killing [1, 3] -1.6% and -1.62% | activity, negative = cell killing [1, 4] -9.17% and -18.2% | activity, negative = cell killing [1, 5] -20.3% | activity, negative = cell killing [1, 6] -6.51% and 1.73% | Potency (astro)

N[C@H]1C(O)O[C@H](CO)[C@@H](O)[C@@H]1O (some centres not stated)
inactive: Potency (Tov-21-G) | Potency (Tov112D) | activity, negative = cell killing [1, 3] -5.64% | activity, negative = cell killing [1, 4] 4.44% | activity, negative = cell killing [1, 5] -25.4% | activity, negative = cell killing [1, 6] -6.46% | Potency (astro)

COCCOC(=O)C1=C(C)NC(C)=C(C(=O)OC/C=C/c2ccccc2)C1c1cccc([N+](=O)[O-])c1 (configuration not stated)
active: Potency ([1]; tumour line A) 3.55 µM | Potency ([1]; tumour line C) 18.4 µM | Potency ([1]; tumour line D) 12.6 µM
inactive: Potency (Tov-21-G) | Potency (Tov112D) | activity, negative = cell killing [1, 3] 2.48%
